PubChem BioAssay (Tox21)
Where “and” joins values, the source holds several entries; their conditions need not be identical. Equal values may be shown once. Records with an inconclusive call do not appear. Some compounds were tested as several samples or in several runs, with calls that do not always agree. Calls of active or inactive are those of the source. Unless noted, the call rests on the fitted dose curve; in most records, active means well fitted curve in the direction sought with a large enough effect in the repeat runs; inconclusive means weak or mixed curves; inactive means no such curve, though single readings can be large; an effect the other way counts as inactive or inconclusive. Residues, ends and D or L forms follow the SMILES beside them.

What was measured:
[1] = qHTS RealTime-Glo MT Cell Viability Assay in HEK293 cells - 0 hour (AID 1224880); conditions: RealTime-Glo luminescence; series mostly up to 76.8 µM; further: top concentration of the series differs between compounds; nearly all actives have a fitted effect of over 45% in size
Summary of the method: (§1)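 HEK293 + NanoLuc + prosubstrate, 600 cells/well; 5 h, 37 C/5% CO2; compound 23 nL in DMSO by pintool; 37 C; luminescence read at 0, 8, 16, 24, 32 and 40 h time points.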

[2] = A CellTox Green Cytotoxicity Assay to monitor cytotoxicity in HEK293 cells - 32 hour (AID 1224881); conditions: CellTox Green fluorescence; series mostly up to 76.8 µM; further: nearly all actives have a fitted effect of over 40% in size; further: potency means the concentration at half of the fitted maximal effect
Summary of the method: (§2)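 Tox21 screen in HEK293: membrane-impermeant cyanine dye fluoresces on binding dead-cell DNA; compound pinned 5 h post-seeding, plates held at 37 C, signal read repeatedly through 40 h.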

[3] = A CellTox Green Cytotoxicity Assay to monitor cytotoxicity in HepG2 cells - 0 hour (AID 1224882); conditions: CellTox Green fluorescence; series mostly up to 76.8 µM; further: nearly all actives have a fitted effect of over 35% in size
Summary of the method: (§3)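 Measurements at 0, 8, 16, 24, 32 and 40 h of treatment captured CellTox Green fluorescence in HepG2 cells that had been co-plated with reagent and preincubated 5 h at 37 C/5% CO2.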

[4] = A CellTox Green Cytotoxicity Assay to monitor cytotoxicity in HepG2 cells - 32 hour (AID 1224883); conditions: CellTox Green fluorescence; series mostly up to 76.8 µM; further: nearly all actives have a fitted effect of over 50% in size; further: potency means the concentration at half of the fitted maximal effect
Summary of the method: as §3

[5] = A CellTox Green Cytotoxicity Assay to monitor cytotoxicity in HEK293 cells - 8 hour (AID 1224884); conditions: CellTox Green fluorescence; series mostly up to 76.8 µM; further: nearly all actives have a fitted effect of over 35% in size
Summary of the method: as §2

[6] = qHTS RealTime-Glo MT Cell Viability Assay in HepG2 cells - 16 hour (AID 1224885); conditions: RealTime-Glo luminescence; series mostly up to 76.8 µM; further: nearly all actives have a fitted effect of over 50% in size
Summary of the method: (§4)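 Compound treatment began 5 h after plating HepG2 cells (600/well) with NanoLuc luciferase and prosubstrate. Plates stayed at 37 C for 40 h; luminescence was captured at six time points, 0 h through 40 h.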

[7] = qHTS RealTime-Glo MT Cell Viability Assay in HEK293 cells - 24 hour (AID 1224886); conditions: RealTime-Glo luminescence; series mostly up to 76.8 µM; further: nearly all actives have a fitted effect of over 50% in size; further: potency means the concentration at half of the fitted maximal effect
Summary of the method: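 Quantitative high-throughput screen of the Tox21 10K library in HEK293: cells and RealTime-Glo reagents plated together, compound added at 5 h, luminescence monitored through 40 h at 37 C.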

[8] = qHTS RealTime-Glo MT Cell Viability Assay in HEK293 cells - 8 hour (AID 1224887); conditions: RealTime-Glo luminescence; series mostly up to 76.8 µM; further: top concentration of the series differs between compounds; nearly all actives have a fitted effect of over 50% in size
Summary of the method: as §1

[9] = A CellTox Green Cytotoxicity Assay to monitor cytotoxicity in HEK293 cells - 16 hour (AID 1224888); conditions: CellTox Green fluorescence; series mostly up to 76.8 µM; further: nearly all actives have a fitted effect of over 35% in size
Summary of the method: as §2

[10] = qHTS RealTime-Glo MT Cell Viability Assay in HepG2 cells - 0 hour (AID 1224889); conditions: RealTime-Glo luminescence; series mostly up to 76.8 µM; further: nearly all actives have a fitted effect of over 50% in size; further: potency means the concentration at half of the fitted maximal effect
Summary of the method: as §4

[11] = A CellTox Green Cytotoxicity Assay to monitor cytotoxicity in HepG2 cells - 8 hour (AID 1224890); conditions: CellTox Green fluorescence; series mostly up to 76.8 µM; further: nearly all actives have a fitted effect of over 45% in size
Summary of the method: as §3

[12] = qHTS assay to identify small molecule antagonists of the estrogen receptor alpha (ER-alpha) signaling pathway using the BG1 cell line in the presence of 0.1 nM 17-beta-estradiol - cell viability counter screen (AID 1259241); conditions: VM7Luc4E2 (BG1) viability, CellTiter-Fluor protease, 22 h, 0.1 nM estradiol agonist added; series mostly up to 92.4 µM; further: nearly all actives have a fitted effect of over 40% in size
Summary of the method: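 Viability in VM7Luc4E2 cells after 22 hr compound exposure under 0.1 nM 17beta-estradiol stimulation, by CellTiter-Fluor.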

[13] = qHTS assay to identify small molecule antagonists of the androgen receptor (AR) signaling pathway using the MDA cell line in the presence of 0.5 nM R1881 - cell viability counter screen (AID 1259242); conditions: MDA-kb2 viability, CellTiter-Fluor protease fluorescence, 16 h; series mostly up to 92.4 µM; further: nearly all actives have a fitted effect of over 45% in size
Summary of the method: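 Concentration-response screen of compounds for toxicity in MDA-kb2 reporter cells: 16 hr at 37C with 0.5 nM R1881, endpoint live-cell protease fluorescence measured in the reporter wells.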

[14] = biological target: Estrogen receptor (Homo sapiens) (UniProt P03372); test: qHTS assay to identify small molecule antagonists of the estrogen receptor alpha (ER-alpha) signaling pathway using the BG1 cell line in the presence of 0.1 nM 17-beta-estradiol (AID 1259244); conditions: VM7Luc4E2 (BG1) ERE-luciferase, antagonist mode, 0.1 nM E2, 22 h; series mostly up to 92.4 µM; further: nearly all actives have a fitted effect of over 50% in size; further: potency means the concentration at half of the fitted maximal effect
Chain of Estrogen receptor (Homo sapiens) (P03372 whole entry, looked up): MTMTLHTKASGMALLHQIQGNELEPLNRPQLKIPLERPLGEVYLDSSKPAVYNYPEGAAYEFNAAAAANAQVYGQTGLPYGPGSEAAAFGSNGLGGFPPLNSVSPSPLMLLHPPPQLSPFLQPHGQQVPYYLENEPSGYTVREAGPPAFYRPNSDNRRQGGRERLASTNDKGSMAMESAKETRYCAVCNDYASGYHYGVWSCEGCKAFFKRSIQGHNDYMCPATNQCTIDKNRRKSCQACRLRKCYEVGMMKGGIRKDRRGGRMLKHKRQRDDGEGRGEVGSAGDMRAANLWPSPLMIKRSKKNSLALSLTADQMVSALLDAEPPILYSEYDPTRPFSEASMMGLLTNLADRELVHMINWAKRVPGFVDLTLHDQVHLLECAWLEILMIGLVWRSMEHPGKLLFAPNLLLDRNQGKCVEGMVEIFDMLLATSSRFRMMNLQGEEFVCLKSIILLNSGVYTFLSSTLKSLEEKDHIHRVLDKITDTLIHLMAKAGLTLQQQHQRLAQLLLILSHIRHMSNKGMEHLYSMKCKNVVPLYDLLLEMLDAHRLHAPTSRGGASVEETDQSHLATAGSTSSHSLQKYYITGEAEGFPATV
Summary of the method: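 Compounds were tested against 0.1 nM (final) 17beta-estradiol in VM7Luc4E2 cells, which express full-length ER-alpha and an ERE-luciferase reporter; luminescence was recorded following 22 h exposure.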

[15] = qHTS assay to identify small molecule phospholipidosis (PLD) inducers (AID 1259344; active means well fitted curve in the direction sought with a large enough effect; an effect the other way counts as inactive or inconclusive); conditions: HepG2 phospholipidosis, LipidTOX Red imaging, 24 h; series mostly up to 38.3 µM
Summary of the method: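 Image-based: LipidTOX Red pit count/intensity per well and per cell; HepG2, 24 h compound at 37 C, PFA fixation, Hoechst counterstain.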

[16] = qHTS assay to identify small molecule HDAC inhibitors (AID 1259364); conditions: HCT-116 HDAC-Glo I/II luminescence, 2 h; series mostly up to 92.4 µM; further: potency means the concentration at half of the fitted maximal effect;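 further: wild-type HCT-116 cells with endogenous class I/II HDAC activity; nearly all actives have a fitted effect of over 45% in size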
Summary of the method: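 Screening used wild-type human colon HCT-116 cells incubated overnight, dosed with compounds for 2 hours, and assayed with a homogeneous luminogenic HDAC I/II reagent for 30 minutes at room temperature.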

[17] = qHTS assay to identify small molecule HDAC inhibitors - cell viability counter screen (AID 1259365); conditions: HCT-116 viability, CellTiter-Glo ATP luminescence, 2 h; series mostly up to 92.4 µM; further: nearly all actives have a fitted effect of over 50% in size
Summary of the method: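 Cytotoxicity was gauged in wild-type HCT-116 cells after a brief 2hr treatment with DMSO-dissolved compounds at 37C and 5% CO2, using CellTiter-Glo luminescence developed for 30min at room temperature.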

[18] = qHTS assay to identify small molecule agonists of the sonic hedgehog signaling (Shh) pathway - cell viability counter screen (AID 1259366); conditions: NIH/3T3 Gli1-Luc viability, CellTiter-Fluor, 24 h; series mostly up to 92.4 µM; further: nearly all actives have a fitted effect of over 50% in size; further: potency means the concentration at half of the fitted maximal effect
Summary of the method: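 Stable Gli1-Luc NIH/3T3 clone, 2,000 cells/well. Compound exposure 24hr at 37C. Read-out: CellTiter-Fluor fluorescence.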

[19] = qHTS assay to identify small molecule antagonists of the sonic hedgehog signaling (Shh) pathway - cell viability counter screen (AID 1259367); conditions: NIH/3T3 Gli1-Luc viability, CellTiter-Fluor, 24 h; series mostly up to 92.4 µM; further: nearly all actives have a fitted effect of over 55% in size; further: potency means the concentration at half of the fitted maximal effect
Summary of the method: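 Tox21 library chemicals were tested on a Gli1-Luc NIH/3T3 clone (2,000 cells/well) stimulated by conditioned medium; viability was quantified as fluorescence from CellTiter-Fluor reagent added at 23 hr.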

[20] = biological target: Androgen receptor (Homo sapiens) (UniProt P10275); test: qHTS assay to identify small molecule antagonists of the androgen receptor (AR) signaling pathway using the MDA cell line in the presence of 0.5 nM R1881 (AID 1259243); conditions: MDA-kb2 MMTV-luciferase, R1881 0.5 nM, 16 h; series mostly up to 92.4 µM; further: nearly all actives have a fitted effect of over 50% in size
Chain of Androgen receptor (Homo sapiens) (P10275 whole entry, looked up): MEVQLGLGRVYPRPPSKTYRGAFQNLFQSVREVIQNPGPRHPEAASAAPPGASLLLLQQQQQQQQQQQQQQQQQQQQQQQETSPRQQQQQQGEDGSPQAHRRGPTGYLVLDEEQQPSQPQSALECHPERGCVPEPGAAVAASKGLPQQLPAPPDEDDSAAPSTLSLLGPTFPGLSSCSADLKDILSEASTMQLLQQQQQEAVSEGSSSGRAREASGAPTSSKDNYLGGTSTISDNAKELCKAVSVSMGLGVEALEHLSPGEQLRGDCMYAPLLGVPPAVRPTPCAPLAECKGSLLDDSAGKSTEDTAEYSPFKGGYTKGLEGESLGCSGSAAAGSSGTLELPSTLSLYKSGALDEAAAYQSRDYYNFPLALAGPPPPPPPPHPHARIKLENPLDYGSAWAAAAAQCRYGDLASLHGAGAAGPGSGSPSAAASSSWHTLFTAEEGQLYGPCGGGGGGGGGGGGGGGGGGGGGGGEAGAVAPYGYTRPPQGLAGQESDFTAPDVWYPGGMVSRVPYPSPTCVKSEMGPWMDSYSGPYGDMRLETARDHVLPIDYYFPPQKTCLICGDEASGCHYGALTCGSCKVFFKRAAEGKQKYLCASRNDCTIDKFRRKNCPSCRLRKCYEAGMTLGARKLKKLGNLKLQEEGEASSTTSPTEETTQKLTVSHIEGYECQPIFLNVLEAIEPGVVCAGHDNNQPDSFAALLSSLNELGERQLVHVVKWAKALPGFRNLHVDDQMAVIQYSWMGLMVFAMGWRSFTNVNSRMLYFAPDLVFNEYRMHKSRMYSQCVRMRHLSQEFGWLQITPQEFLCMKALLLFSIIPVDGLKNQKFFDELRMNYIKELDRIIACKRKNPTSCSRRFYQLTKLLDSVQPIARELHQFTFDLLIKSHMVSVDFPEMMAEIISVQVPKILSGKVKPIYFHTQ
Summary of the method: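 With R1881 held at 0.5 nM (final), compound effects on MMTV-luciferase expression in MDA-kb2 cells were scored by luminescence after a 16 hr, 37C incubation.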

Measured: Potency

CCCC(CCC)C(=O)O
not listed: [20]
inactive: all other assays above

Cc1cc(=O)[nH]c(=S)[nH]1
not listed: [20]
inactive: all other assays above

CC(=O)NS(=O)(=O)c1ccc(N)cc1
not listed: [20]
inactive: all other assays above

Cc1ccc(S(=O)(=O)NC(=O)NN2CCCCCC2)cc1
not listed: [20]
inactive: all other assays above

CCCC(O)C(CC)CO (stereo not drawn)
not listed: [20]
inactive: all other assays above

CCCCC(CC)COC(=O)/C=C/c1ccc(OC)cc1 (stereo not drawn)
inactive: all assays above

C[C@]12C=CC(=O)C=C1CC[C@@H]1[C@@H]2[C@@H](O)C[C@@]2(C)[C@H]1CC[C@]2(O)C(=O)CO
active: [10] 21.6 µM and 19.5 µM
not listed: [20]
inactive: all other assays above

O=C(c1ccccc1)c1ccccc1
not listed: [14]
inactive: all other assays above

Cn1c(=O)c2[nH]cnc2n(C)c1=O
not listed: [20]
inactive: all other assays above

NNC(=O)c1ccncc1
not listed: [20]
inactive: all other assays above

CC(O)C(=O)O (stereo not drawn)
not listed: [20]
inactive: all other assays above

CC(=O)Nc1nnc(S(N)(=O)=O)s1
not listed: [20]
inactive: all other assays above

O=C(O)CCCCC(=O)O
not listed: [20]
inactive: all other assays above

CC(O)CO (stereo not drawn)
not listed: [20]
inactive: all other assays above

Nc1ccc(C(=O)O)cc1
not listed: [20]
inactive: all other assays above

NC(N)=O
16.3 µM (active) and inactive: [19]
23 µM (active) and inactive: [18]
not listed: [20]
inactive: all other assays above

O=C(O)CCC(=O)O
not listed: [20]
inactive: all other assays above

C1N2CN3CN1CN(C2)C3
not listed: [14]
inactive: all other assays above

NC(=O)c1cnccn1
not listed: [20]
inactive: all other assays above

N=C(N)c1ccc(OCCCCCOc2ccc(C(=N)N)cc2)cc1
48.8 µM (active) and inactive: [4]
active: [7] 19.4 µM and 18.6 µM | [14] 13.6 µM and 18.5 µM | [16] 8.59 µM and 9.26 µM
not listed: [20]
inactive: all other assays above

CC(C)[C@@H]1CC[C@@H](C)C[C@H]1O
not listed: [14]
inactive: all other assays above

NC(N)=NC(=O)c1nc(Cl)c(N)nc1N
not listed: [20]
inactive: all other assays above

Cc1ccc(O)cc1
not listed: [14]
inactive: all other assays above

CCCNC(=O)NS(=O)(=O)c1ccc(Cl)cc1
not listed: [20]
inactive: all other assays above

O=c1cc[nH]c(=S)[nH]1
not listed: [20]
inactive: all other assays above

CC1(C)[C@@H]2CC[C@@]1(C)C(=O)C2
inactive and 8.49 µM (active): [2]
not listed: [20]
inactive: all other assays above

CC(C)(Oc1ccc(C2CC2(Cl)Cl)cc1)C(=O)O (stereo not drawn)
inactive: all assays above

COC(=O)[C@H](Cc1ccccc1)NC(=O)[C@@H](N)CC(=O)O (H-Asp-Phe-OMe)
not listed: [20]
inactive: all other assays above

CCCN(CCC)S(=O)(=O)c1ccc(C(=O)O)cc1
not listed: [14]
inactive: all other assays above
